Reference: PubChem BioAssay (NCI)
Where “and” joins values, the source holds several entries; their conditions need not be identical. Equal values may be shown once. Compounds without any hit were thinned out: in the full panel of roughly 83,000, 20% have a hit.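 Compound tested at a single concentration for 48 hours in 96-well plates; a percent growth value below 10 was scored as active.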 Calls of active or inactive are those of the source.

Tested on: MDA-MB-468 breast
Assay: NCI-60 one-dose screen, 48 h (100 = growth as untreated, 0 = no growth, -100 = all killed)
Settings: 10 µM unless noted

| Compound | growth |
| --- | --- |
| COc1ccc(/C=C2\Oc3cc(C)c(Cl)cc3C2=O)cc1OC | 110% (inactive) |
| O=C(Nc1ccc(OS(=O)(=O)c2ccccc2)cc1)C12CC3CC(CC(C3)C1)C2 | 40.5% (inactive) |
| CCCCCCCCCCCC[n+]1ccccc1 (tested in a mixture with another compound) | -37.6% (active) |
| Cc1ccc(/C=C/C(=O)c2cccc(OCCCOc3cccc(C(=O)/C=C/c4ccc(C)cc4)c3)c2)cc1 | 89.9% (inactive) |
| O=C(c1ccc(Cl)cc1)C(NCCO)c1ccc(Cl)cc1 (centres undefined) | 84.1% (inactive) and 114% (inactive) |
| Cc1ccc(N2CCN(C(C)C(N)=O)CC2)cc1 (centres undefined) | 109% (inactive) |
| Cn1cc(-c2noc(-c3cn(C)c4ncc(Br)cc34)n2)c2cc(Cl)ccc21 | 82.3% (inactive) |
| CCCCCn1c(C)cc(/C=C\c2ccc3cc(C)ccc3[n+]2C)c1C | -82.4% (active) |
| OC(c1ccccc1)(c1ccccc1)c1ccccc1-c1ccccc1 | 69.1% (inactive) |
| COc1ccc(-c2nc(-c3ccccc3)c(-c3ccccc3)n2C2CC2)cc1OC1CCCCC1 | 58.8% (inactive) |
| NC(=O)c1ccc2nc3c(n2c1)C(=O)C(=O)c1ccccc1-3 | -57.7% (active) |
| O=C(CC(O)c1ccccc1)Nc1ccccn1 (centres undefined) | 119% (inactive) |
| CCN(CC)CCNC(=O)c1cn2ncnc(Oc3ccc(NC(=O)Nc4ccc(Cl)c(C(F)(F)F)c4)cc3)c2c1C | -80.7% (active) |
| CCNC(=O)Oc1ccc(/C(=C(/C)c2ccc(Cl)cc2)c2ccc(OCCN3CCCC3)cc2)cc1 | 84.1% (inactive) |
